Only a selection was taken, and hits are over-represented in it overall.
Tg IFNy HTS: inhibitors of Toxoplasma gondii growth with IFN-gamma | actives 3.8% (n = 69,000) | activity change, negative = inhibition, % (test concentration not listed) | AID 1259416 | Toxoplasma gondii growth in IFN-gamma-treated host cells; hits give low values; in the data active = activity change below about -70%, passing the limit was not always enough;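 also: host cells are HeLa cells infected with Toxoplasma gondii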
Each line names hits and unclear results; the compound was inactive in the other large screens; ! = not confirmed by another sample.

COC1CCCC(C(=O)N2CCC3(CC2)C(=O)Nc2ccc(-c4ccc(C(C)=O)cc4)cc23)C1 (stereo not drawn)	Tg IFNy HTS -86
O=C(NCCc1csc2c1CCCC2)c1cn(CC2CCCNC2)nn1 (stereo not drawn)	Tg IFNy HTS -78
CC(C)c1noc(-c2cc(=O)n(CC(=O)Nc3ccc(N(C)C)cc3)c3ccccc23)n1	none
CC(=O)NCC(=O)N1C[C@H](N(C)Cc2cncnc2)[C@@H]2OCCC[C@@H]21	none
CCN(C)c1ncnc2c1CCN(c1ncccn1)CC2	none
CNC(=O)c1ccc(-c2nc(CN3CCN(c4ccccc4)CC3)c(C)o2)cc1	none
CC(C)C(=O)N1Cc2nc(C(=O)NC3CCCC3)oc2C1	none
COCC(=O)N1CCCC2(CCN(c3cnccn3)CC2)C1	none
Cc1oc(-c2ccc(NC(=O)c3ccc(Br)cc3)cc2)nc1Cn1cccn1	none
CC(C)n1nc(-c2cc3cc(O)ccc3[nH]2)c2c(N)ncnc21	none
Cc1cc(Nc2ccccn2)cc(C2CCCN(C(=O)c3n[nH]c4c3CCCCCC4)C2)n1 (stereo not drawn)	Tg IFNy HTS -86
CCc1ccccc1NC(=O)c1nc(Nc2ccccc2)c2ccccc2n1	none
COc1cccc(-n2cc(CN(C)Cc3cccc4nonc34)cn2)c1	none
Cc1ccsc1S(=O)(=O)N1CC[C@@H]2OCCN(C(C)C)[C@@H]2C1	none
CC(C)CN(C[C@@H](O)[C@H](Cc1ccccc1)NC(=O)O[C@H]1CCOC1)S(=O)(=O)c1ccc(N)cc1	none
Cc1ncsc1-c1nnc(C2CCCN2C(=O)c2ccsc2)o1 (stereo not drawn)	none
CN(C)CCOCc1cncc2c1CCN(Cc1cccs1)C2	none
Cn1c2c(c3cc(-c4cccc5c4CCNC5)ccc31)CCCC2=O	Tg IFNy HTS -81
c1ccc(SSc2ccccc2)cc1	none
CNCCCC12CCC(c3ccccc31)c1ccccc12	Tg IFNy HTS -78.6!
Cc1cc(N2CCC3(CCNC(=O)CC3)CC2)nc(-c2ccccc2O)n1	none
CCn1c(C2CCCN(Cc3ccc(-c4ccn[nH]4)s3)C2)nn(C)c1=O (stereo not drawn)	none
O=C(NCCc1csc(-c2ccc(F)cc2)n1)c1ccc(Br)cc1	Tg IFNy HTS -79
COc1ccc(NC(=O)Cn2c(=O)cc(C(=O)N3CCCCC3)c3ccccc32)c(OC)c1	none
O=C(Cn1ncc2c(N3CCCCCC3)ncnc21)NCc1ccc(F)cc1	Tg IFNy HTS -99
NC(=O)C1CN(c2nc(C3CCCC3)nc3c2CNC3)CCO1 (stereo not drawn)	none
COc1ccccc1-c1nc(Cn2nnc(-c3nc(-c4ccccn4)no3)c2C)c(C)o1	none
O=C(NC(=S)N1CCOCC1)c1cccs1	none
Cn1ncc(Cl)c1-c1cc(C(=O)N[C@H](CN)Cc2ccc(F)c(F)c2)oc1Cl	Tg IFNy HTS -81
COc1ccc(Oc2cccc(F)c2CNC(=O)c2ccc(OC)cc2)cc1	Tg IFNy HTS -88
Cc1ccc(C(=O)N2CCc3ccc(=O)n(C)c3CC2)cc1F	none
COCC(NC(=O)C(=O)N1CCc2ccccc2C1)c1ccnn1C (stereo not drawn)	none
N#CCN1CCC2(CC1)CC(NS(=O)(=O)C1CC1)c1ccccc1O2 (stereo not drawn)	none
COc1ccc(-c2nc(N3CCCCCC3)c3ccccc3n2)cc1	none
O=C(Nc1cc(-c2ccccn2)no1)c1cccc2[nH]ccc12	none
Cc1ccc(CN2Cc3nnn(C)c3C(COCc3ccccn3)C2)s1 (stereo not drawn)	none
CCN1CC[C@@]2(CN(S(=O)(=O)C3CC3)C[C@H]2c2ccccc2)C1=O	none
Cc1cc(C(=O)Nc2ccc3c(c2)C(=O)N(C)[C@H]2CC[C@H](CC(=O)NCc4ccc(-c5ccccc5)cc4)O[C@@H]2CO3)no1	none
Nc1nc(Cl)nc2c1ncn2[C@H]1C[C@H](O)[C@@H](CO)O1	Tg IFNy HTS -73!
COc1nc2ccccc2cc1-c1c(-c2ccccc2)ncn1CCc1cnc[nH]1	none
Cc1cccc(S(=O)(=O)N2CCC3(CC2)OC(C(=O)N(C)C)Cn2ccnc23)c1 (stereo not drawn)	none
Cc1ccc(-c2nc3c(s2)CN(S(=O)(=O)c2ccccc2Cl)CC3)cc1	none
CCc1oc2c(Cl)cc(-n3cnnc3)cc2c1C	Tg IFNy HTS -85
Cc1oc(-c2ccc(C(=O)NCc3ccc4c(c3)OCO4)cc2)nc1CN1CCc2ccccc21	none
COCCN1CCc2nc(SCc3nc(-c4ccc(C)cc4)oc3C)[nH]c(=O)c2C1	none
Cc1noc(C)c1Cn1cnc(-c2ccccc2)c1C1CCOC1 (stereo not drawn)	none
Cc1cc(N2CCCC(N(C)S(=O)(=O)c3cccc(F)c3)CC2)nc(C)n1 (stereo not drawn)	none
CCc1noc(CC)c1C(=O)Nc1nc(CS(=O)(=O)c2ccc(C)cc2)cs1	none
CCOc1ccc(-c2nc(Cn3nnc(C(=O)Nc4cc(OC)ccc4OC)c3C)c(C)o2)cc1	none
COCC(=O)N1CCc2ncnc(Nc3ccc(C)cc3)c2CC1	none
CCC(=O)Nc1ccc(-c2ccc(OC)nc2)c(C)n1	none
Cc1oc(-c2ccc(NC(=O)c3ccc4c(c3)OCO4)cc2)nc1Cn1cccn1	Tg IFNy HTS -91
Cc1ccc(-c2nc(CCNC(=O)c3ccc(C)c(C)c3)cs2)cc1	none
CCc1cnc(N2[C@H](C#N)[C@H](c3ccc(C#Cc4ccccc4F)cc3)[C@H]2CO)s1	none
Cc1ccc2[nH]c(CN(Cc3nccn3C)C3CC3)c(C)c2c1	none
Cc1ccc2c(C(=O)NCCn3cccn3)cc(C)nc2c1	none
O=C(c1ccc[nH]1)N1CCCC2(CC(Nc3ncccc3F)CO2)C1 (stereo not drawn)	none
Cc1cnc(C)c(-c2cc(O)c3c(c2)CN(Cc2ncccc2C)CCO3)n1	none
c1ccc(-c2nc3ccccc3[nH]2)cc1	none
O=c1c2ccccc2oc2cc(O)ccc12	none
O=C(Cn1ncc2c(N3CCN(c4ccccn4)CC3)ncnc21)NCc1ccco1	Tg IFNy HTS -97
Cc1ccc(NC2(C(=O)NCCN(C)S(C)(=O)=O)CCCC2)cc1	none
Cc1ccc(CN2CCC3(CC2)COCCN3CC2CC2)o1	none
CCn1ncc(CN2CCc3nc(C(C)C)[nH]c(=O)c3CC2)c1C	none
Cc1ccc2c(c1C)-n1cccc1C1(CCN(S(=O)(=O)c3cnn(C(F)F)c3C)CC1)N2	none
Cc1oc(-c2ccc(NC(=O)c3ccsc3)cc2)nc1Cn1cccn1	none
COc1ccc(S(=O)(=O)Nc2ccc3c(c2)C(=O)N([C@H](C)CO)C[C@@H](C)[C@H](CN(C)Cc2ccc(C(F)(F)F)cc2)OCCCC[C@@H](C)O3)cc1	Tg IFNy HTS -119.0

Assay outcomes deposited in PubChem by Broad Institute.
